Laboratory results published in PubChem BioAssay (NCI).
About 83,000 compounds went through this panel and 20% of them were active in at least one assay; those are over-represented in the sample as a whole.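 For each line, cells grew in 96-well plates with the test compound present at a single concentration for 48 hours.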 Values without a mark were called inactive. The source made the active and inactive calls.

test system: SNB-19 CNS; experiment: NCI-60 one-dose screen, 48 h (100 = growth as untreated, 0 = no growth, -100 = all killed); settings: 10 µM unless noted
Method: Growth inhibition of the SNB-19 human tumor cell line is measured as a screen for anti-cancer activity. Cells are grown in 96 well plates and exposed to the test compound for 48 hours. Compounds are tested at a single concentration, which is 10^-5 M for most compounds. The reported endpoint is percent growth (GI% or GIPRCNT), where numbers from 0 - 100% represent growth inhibition, and numbers from -100% - 0 represent cell death. For example, a value of 40 represents 60% growth inhibition. A value of 0 means no net growth occurred over the course of the experiment. A value of -40 indicates 40% of cells at the beginning of the experiment died by the end of the experiment. A value of -100 means all cells are dead at the end of the experiment.
NCI-60 Human Tumor Cell Lines Screen was performed using the standard one-dose NCI protocol, which is described in more detail at https://dtp.cancer.gov/discovery_development/nci-60/default.htm.
Compounds with GIPRCNT values below 10 were considered active. Activity score was based on GIPRCNT using the following formula: […]
Score is 0 for GIPRCNT values of 100 or above, 50 for GIPRCNT values of 0, and 100 for GIPRCNT values of -100.

SMILES	growth
O=C1c2c(c3c4cc(F)ccc4oc3c3[nH]c4ccc(Br)cc4c23)C(=O)N1O	14.2%
COc1ccc(/C=C/c2nc3ccccc3nc2Nc2cccc(C)c2)cc1	98.5%
CC1(C)CC[C@]2(C(=O)O)CC[C@]3(C)C(=CCC4[C@@]5(C)C[C@@H](O)[C@@H]6OC(c7ccc(F)cc7)OC[C@@]6(C)C5CC[C@]43C)C2C1 (stereo not given in full)	34.9%
COc1c(F)ccc(C(=O)Nc2ccc3nc(NC(=O)C4CCCN(S(=O)(=O)c5ccc(Br)c(F)c5)C4)sc3c2)c1F (stereo not given)	81.9%
CN(C)c1nc(NCCNS(=O)(=O)c2ccc(C3=Nc4c(N)nc(N)nc4NC(c4ccc(C(F)(F)F)cc4)C3)cc2)nc(Nc2ccc(F)cc2)n1 (stereo not given)	22.9%
COc1ccc(CCC2c3c(cc4c(c3OC)OCO4)CCN2C)cc1 (stereo not given)	-2.75% (active)
COc1cccc(/C=C/C(=O)c2ccc(OC)c(S(N)(=O)=O)c2)c1	27%
CCOC(=O)COc1c(OC)c(OC)cc2oc(-c3cccc(C(=O)Nc4ccc(Cl)cc4)c3)cc(=O)c12	62.3%
CC1CN(c2oc(-c3ccc([N+](=O)[O-])cc3)nc2C#N)CC(C)O1 (stereo not given)	92.2%
S=c1c2ccccc2nc2n1CCc1c-2[nH]c2ccccc12	16.1%
COc1cc(/C=C/C(=O)c2nnn(-c3ccc(Cl)cc3)c2C)cc(OC)c1OC	60.3%
CC12CC[C@@H]3[C@]4(C)COC(c5cn[nH]c5-c5ccc(Br)cc5)O[C@@H]4CC[C@@]3(C)[C@@H]1CC(C1=CCOC1=O)O2 (stereo not given in full)	59.4%
COc1ccc2oc(=O)c(C3(C)NC(=O)c4c(/C=C/C(=O)OC(C)(C)C)cccc4N3)cc2c1 (stereo not given)	50.8%
COc1ccc(-c2nc3cc(C)ccc3n2CC(=O)N=Nc2c(O)[nH]c3ccc(OC)cc23)cc1	4.91% (active)
CN1CCN(c2ccc(C(=O)/C=C/c3ccc(Br)cc3)cc2)CC1	31.4%
COc1c(F)ccc(C(=O)Nc2ccc3nc(NC(=O)C4CCCN(S(=O)(=O)c5ccc(Br)s5)C4)sc3c2)c1F (stereo not given)	90.1%
COc1c(F)ccc(C(=O)Nc2ccc3nc(NC(=O)C4CCCN(S(=O)(=O)c5ccc(C(F)(F)F)cc5)C4)sc3c2)c1F (stereo not given)	83.8%
COc1cc(OC)cc(-c2cc3ccc(N(C)C)cc3c(=O)[nH]2)c1	35.5%
O=C(/C=C/c1ccc(-c2ccccc2)cc1)c1nc2ccccc2n1Cc1ccc(F)cc1	44.6%
Cc1occc1C(=O)NN1C(=O)/C(=C/C=C/c2ccc([N+](=O)[O-])o2)SC1=S	12.6%

SMILES	growth
C#CCOc1ccc(/C=N/Nc2nc(-c3cc4cc(Br)ccc4oc3=O)cs2)cc1OC	49.6%
Cc1ccc2c(N)c(C(=O)Nc3ccc(OC(F)(F)F)cc3)sc2n1	79.5%
Cc1ccc([C@H]2C(C(=O)c3ccc(Cl)cc3)C3(N[C@@H]2c2ccccc2)C(=O)Nc2ccc(Br)cc23)cc1 (stereo not given in full)	66.5%
C=C1CCC2C3(C)COC(c4cccc(F)c4)OC3CCC2(C)C1C/C=C1/C(=O)OCC1O (stereo not given)	30.1%
COc1c(F)ccc(C(=O)Nc2ccc3nc(NC(=O)C4CCCN(S(=O)(=O)c5cccc(Br)c5)C4)sc3c2)c1F (stereo not given)	82.7%
C=C1CCC2C3(C)COC(c4cc(F)cc(F)c4)OC3CCC2(C)C1CC(O)C1=CCOC1=O (stereo not given)	88.6%
CCCn1cc(-c2nc(Nc3ccc(C(=O)NCCCCNc4cccc5c4C(=O)N(C4CCC(=O)NC4=O)C5=O)cc3)nc3[nH]ccc23)cn1 (stereo not given)	23.4%
O=C(O)Cn1c(O)c(/C=C2/C=c3cc4c(cc3=NC2=O)OCCO4)sc1=S	97.9%
COc1cc(CNC(=O)/C=C/c2ccc3c(c2)OCO3)ccc1OCc1cn(-c2ccc([N+](=O)[O-])cc2)nn1	86.5%
O=C(c1ccccc1)c1ccc2nc(-c3ccc(F)cc3)[nH]c2c1	75.2%
C=C1CC[C@@H]2[C@]3(C)COC(c4ccccc4)O[C@@H]3CC[C@@]2(C)[C@@H]1C/C=C1/C(=O)OCC1OC(C)=O (stereo not given in full)	55.5%
Cc1cc2c(cc1Cl)C(=O)/C(=C/c1ccccc1)O2	34.6%
C=C1CC[C@@H]2[C@]3(C)COC(c4cn[nH]c4-c4ccc(Br)cc4)O[C@@H]3CC[C@@]2(C)[C@@H]1C/C=C1/C(=O)OCC1O (stereo not given in full)	-36.5% (active)
CCOC(=O)C1=C(N)N(c2ccccc2)C2=C(C(=O)CC(C)(C)C2)C1c1ccc([N+](=O)[O-])cc1 (stereo not given)	94%
O=C(COc1ccc(NC(=O)Nc2ccccc2)cc1)N=Nc1c(O)[nH]c2ccc([N+](=O)[O-])cc12	0.584% (active)
CC(=O)Oc1ccccc1C(=O)[Se]CC(=O)Nc1cccc(C(F)(F)F)c1	-78.5% (active)
O=C(CSc1nc2ccccc2c(=O)[nH]1)NCCN1CCCCC1	94.6%
COc1ccc(C(=O)/C=C/c2cccc(Cl)c2Cl)cc1S(N)(=O)=O	6.23% (active)
COc1cccc(COc2ccc(NC(=O)Nc3ccc(Cl)c(C(F)(F)F)c3)cc2)c1	24.6%
Cc1cc(C)n(-c2ccc3nnc(-c4ccccc4)n3n2)n1	98.3%
